Assay results from PubChem BioAssay (EPA / NIEHS).
Records with an inconclusive call do not appear. Activity calls are given as the source filed them. Rule for the calls: active = hit-call score of the fitted dose curve at least 0.9, where 1 is the maximum; inconclusive = response in the unintended direction; inactive = score below 0.9.

Tests used:
[1] = target: human Ephrin type-B Receptor 1 (EphB1), EPHB1 (gene 2047) (UniProt P54762); assay: NVS_ENZ_hEphB1: NovaScreen (NVS) Enzymatic Assay for human Ephrin type-B Receptor 1 (EphB1) (AID 2283154)
Procedure: NVS_ENZ_hEphB1 is a biochemical, single-readout assay that uses extracted gene-proteins in a cell-free assay. Measurements were taken 1 hour after chemical dosing in a 384-well plate.NVS_ENZ_hEphB1 is one of one assay component(s) measured or calculated from the NVS_ENZ_hEphB1 assay. It is designed to make measurements of enzyme activity, a form of enzyme reporter, as detected with fluorescence intensity signals by Fluorescence and electrophoretic mobility shift technology.Data from the assay component NVS_ENZ_hEphB1 was analyzed into 1 assay endpoint. This assay endpoint, NVS_ENZ_hEphB1, was analyzed in the positive analysis fitting direction relative to DMSO as the negative control and baseline of activity. Using a type of enzyme reporter, loss-of-signal activity can be used to understand changes in the enzymatic activity as they relate to the gene EPHB1. Furthermore, this assay endpoint can be referred to as a primary readout, because this assay has produced multiple assay endpoints where this one serves a enzymatic activity function. To generalize the intended target to other relatable targets, this assay endpoint is annotated to the kinase intended target family, where the subfamily is receptor tyrosine kinase. […]

[2] = target: human Dual Specificity Protein Phosphatase 3 (DUSP3), DUSP3 (gene 1845) (UniProt P51452); assay: NVS_ENZ_hDUSP3: NovaScreen (NVS) Enzymatic Assay for human Dual Specificity Protein Phosphatase 3 (DUSP3) (AID 2283152);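 note: phosphatase activity of recombinant human DUSP3 on a fluorogenic substrate without cells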
Summary of the method: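 Cell-free fluorescence-intensity enzyme activity assay with recombinant protein and substrate; loss of signal fitted relative to DMSO baseline. Primary screen in duplicate at 25 uM, actives then run in concentration series; measured 0 h after dosing.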

[3] = target: human Ephrin type-A Receptor 1 (EphA1), EPHA1 (gene 2041) (UniProt P21709); assay: NVS_ENZ_hEphA1: NovaScreen (NVS) Enzymatic Assay for human Ephrin type-A Receptor 1 (EphA1) (AID 2283158);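 note: activity is signal loss versus DMSO meaning EphA1 kinase inhibition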
Procedure: NVS_ENZ_hEphA1 is a biochemical, single-readout assay that uses extracted gene-proteins in a cell-free assay. Measurements were taken 1 hour after chemical dosing in a 384-well plate.NVS_ENZ_hEphA1 is one of one assay component(s) measured or calculated from the NVS_ENZ_hEphA1 assay. It is designed to make measurements of enzyme activity, a form of enzyme reporter, as detected with fluorescence intensity signals by Fluorescence and electrophoretic mobility shift technology.Data from the assay component NVS_ENZ_hEphA1 was analyzed into 1 assay endpoint. This assay endpoint, NVS_ENZ_hEphA1, was analyzed in the positive analysis fitting direction relative to DMSO as the negative control and baseline of activity. Using a type of enzyme reporter, loss-of-signal activity can be used to understand changes in the enzymatic activity as they relate to the gene EPHA1. Furthermore, this assay endpoint can be referred to as a primary readout, because this assay has produced multiple assay endpoints where this one serves a enzymatic activity function. To generalize the intended target to other relatable targets, this assay endpoint is annotated to the kinase intended target family, where the subfamily is receptor tyrosine kinase.
Binding assays used specific radioligands (tritiated, iodinated) with non-radioactive competitive displacement ligands in agonist or antagonist protocols (as indicated) and various reference compounds and inhibitors to titrate specific binding to receptors and transporters. Most enzyme assays (CYPs, kinases, phosphatases, proteases, HDACs) used recombinant protein and specific substrates (fluorescence mostly, some colorimetric and radioactive) and inhibitors, followed by a biochemical separation of substrate and product. All assays for the biochemical HTS were initially run in duplicate at a single concentration (10 uM for CYP450 assays and 25 uM for all others). Assay-chemical combinations meeting a pre-defined threshold (e.g., 30% inhibition and other criteria defined below) were then run in singleton concentration-response format with maximum concentration of 20 uM for CYPs and 50 uM for all others. Each assay was run with positive and negative controls, and concurrent controls on every plate. The follow-up (secondary) screen tested active chemical-pairs in concentration series, as well as a few additional assays not tested in the primary screen, some selected negative inactives, and several cases re-run in the concentration series for confirmatory purposes.

[4] = target: human Fibroblast Growth Factor Receptor 1 (FGFR1), FGFR1 (gene 2260) (UniProt P11362); assay: NVS_ENZ_hFGFR1: NovaScreen (NVS) Enzymatic Assay for human Fibroblast Growth Factor Receptor 1 (FGFR1) (AID 2283159);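 for AC50: hits lower the signal so potencies describe inhibitors of the kinase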
Summary of the method: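 Cell-free recombinant kinase with fluorescent substrate, product separated by electrophoretic mobility shift; read 1 hour after dosing, loss of signal relative to DMSO. Initial screen in duplicate at 25 uM, actives followed in concentration series.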

[5] = target: Histone deacetylase 3 (Homo sapiens) (UniProt O15379); assay: NVS_ENZ_hHDAC3: NovaScreen (NVS) Enzymatic Assay for human Histone Deacetylase 3 (HDAC3) (AID 2283163)
Summary of the method: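 Cell-free enzyme format: loss of fluorescent product after mobility-shift separation, 1 h incubation, recombinant human HDAC3. Single 25 uM duplicate screen first, then concentration series to a 50 uM top for hits; DMSO as baseline.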

[6] = target: human Esterase Plasma (ES), BCHE (gene 590) (UniProt P06276); assay: NVS_ENZ_hES: NovaScreen (NVS) Enzymatic Assay for human Esterase Plasma (ES) (AID 2283157)
Summary of the method: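 Screening ran at 25 uM in duplicate, followed by singleton concentration series reaching 50 uM for actives. Human plasma protein, colorimetric detection, 0.25 h exposure, DMSO negative control.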

[7] = target: human FYN Proto-Oncogene, Src family Tyrosine Kinase (Fyn), FYN (gene 2534) (UniProt P06241); assay: NVS_ENZ_hFyn: NovaScreen (NVS) Enzymatic Assay for human FYN Proto-Oncogene, Src family Tyrosine Kinase (Fyn) (AID 2283161)
Summary of the method: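 Cell-free kinase activity read by fluorescence after mobility-shift separation of substrate and product, 1 h post-dose. Initial single concentration 25 uM in duplicate, then concentration-response follow-up; DMSO baseline.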

[8] = target: human Elastase, ELANE (gene 1991) (UniProt P08246); assay: NVS_ENZ_hElastase: NovaScreen (NVS) Enzymatic Assay for human Elastase (AID 2283153)
Summary of the method: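 Concentration-response to 50 uM max, run singly for chemicals passing a threshold (e.g., 30% inhibition) in a duplicate 25 uM single-point screen. Neutrophil-derived human elastase, absorbance read-out of enzyme activity at 1.5 h; DMSO baseline.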

[9] = target: human Ephrin type-B Receptor 2 (EphB2), EPHB2 (gene 2048) (UniProt P29323); assay: NVS_ENZ_hEphB2: NovaScreen (NVS) Enzymatic Assay for human Ephrin type-B Receptor 2 (EphB2) (AID 2283156)
Summary of the method: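 Compounds were first tested in duplicate at 25 uM, with hits rerun singly in concentration series up to 50 uM. Enzyme activity on fluorescent substrate was read at 1 h by mobility-shift separation, scored as signal loss relative to DMSO.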

[10] = target: human Ephrin type-A Receptor 2 (EphA2), EPHA2 (gene 1969) (UniProt P29317); assay: NVS_ENZ_hEphA2: NovaScreen (NVS) Enzymatic Assay for human Ephrin type-A Receptor 2 (EphA2) (AID 2283155)
Summary of the method: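 Enzyme activity of recombinant EphA2 read by fluorescence after mobility-shift separation, 1 h after dosing. Chemicals first tested at 25 uM (duplicate); those passing threshold run as concentration series, top 50 uM, single replicate, relative to DMSO.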

human Ephrin type-A Receptor 1 (EphA1), EPHA1 (gene 2041), sequence (P21709 whole entry, looked up): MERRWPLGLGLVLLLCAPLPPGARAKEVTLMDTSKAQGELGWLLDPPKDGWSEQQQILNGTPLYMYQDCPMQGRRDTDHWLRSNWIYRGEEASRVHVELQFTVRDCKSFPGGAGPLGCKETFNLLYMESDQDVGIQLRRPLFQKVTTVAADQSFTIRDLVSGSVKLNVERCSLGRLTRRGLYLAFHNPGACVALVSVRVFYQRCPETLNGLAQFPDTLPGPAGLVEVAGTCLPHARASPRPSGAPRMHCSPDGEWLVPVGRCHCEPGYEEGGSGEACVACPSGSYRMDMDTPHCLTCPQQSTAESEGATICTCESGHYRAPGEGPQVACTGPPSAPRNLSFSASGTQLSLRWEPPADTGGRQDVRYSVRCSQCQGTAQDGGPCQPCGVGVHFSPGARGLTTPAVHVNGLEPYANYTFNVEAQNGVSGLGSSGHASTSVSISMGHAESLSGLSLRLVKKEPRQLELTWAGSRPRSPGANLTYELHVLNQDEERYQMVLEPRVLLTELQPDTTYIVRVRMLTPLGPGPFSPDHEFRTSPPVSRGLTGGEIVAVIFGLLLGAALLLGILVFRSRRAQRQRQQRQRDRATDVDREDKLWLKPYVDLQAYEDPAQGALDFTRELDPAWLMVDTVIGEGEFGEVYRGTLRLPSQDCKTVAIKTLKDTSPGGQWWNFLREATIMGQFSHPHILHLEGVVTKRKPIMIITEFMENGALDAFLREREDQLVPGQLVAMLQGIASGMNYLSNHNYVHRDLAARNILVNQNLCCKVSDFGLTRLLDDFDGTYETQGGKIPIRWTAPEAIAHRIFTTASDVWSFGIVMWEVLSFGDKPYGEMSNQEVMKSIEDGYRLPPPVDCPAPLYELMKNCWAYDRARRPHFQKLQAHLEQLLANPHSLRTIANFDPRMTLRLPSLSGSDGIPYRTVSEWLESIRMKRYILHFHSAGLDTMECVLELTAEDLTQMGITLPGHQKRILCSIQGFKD
human FYN Proto-Oncogene, Src family Tyrosine Kinase (Fyn), FYN (gene 2534), sequence (P06241 whole entry, looked up): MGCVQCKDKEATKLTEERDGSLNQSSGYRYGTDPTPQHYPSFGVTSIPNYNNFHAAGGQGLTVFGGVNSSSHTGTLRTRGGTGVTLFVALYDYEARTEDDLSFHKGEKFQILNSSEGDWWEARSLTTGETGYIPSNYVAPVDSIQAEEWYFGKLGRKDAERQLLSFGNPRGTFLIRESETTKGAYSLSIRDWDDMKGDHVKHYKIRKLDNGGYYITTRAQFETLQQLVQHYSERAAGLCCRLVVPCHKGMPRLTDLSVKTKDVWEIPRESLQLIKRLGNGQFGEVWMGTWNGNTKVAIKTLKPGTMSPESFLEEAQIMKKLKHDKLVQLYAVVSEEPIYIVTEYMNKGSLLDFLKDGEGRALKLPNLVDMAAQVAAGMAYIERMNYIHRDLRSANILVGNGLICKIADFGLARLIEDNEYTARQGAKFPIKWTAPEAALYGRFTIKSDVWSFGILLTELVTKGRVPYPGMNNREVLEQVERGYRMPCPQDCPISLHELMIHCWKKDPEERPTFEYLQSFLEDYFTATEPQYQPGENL
human Esterase Plasma (ES), BCHE (gene 590), sequence (P06276 whole entry, looked up): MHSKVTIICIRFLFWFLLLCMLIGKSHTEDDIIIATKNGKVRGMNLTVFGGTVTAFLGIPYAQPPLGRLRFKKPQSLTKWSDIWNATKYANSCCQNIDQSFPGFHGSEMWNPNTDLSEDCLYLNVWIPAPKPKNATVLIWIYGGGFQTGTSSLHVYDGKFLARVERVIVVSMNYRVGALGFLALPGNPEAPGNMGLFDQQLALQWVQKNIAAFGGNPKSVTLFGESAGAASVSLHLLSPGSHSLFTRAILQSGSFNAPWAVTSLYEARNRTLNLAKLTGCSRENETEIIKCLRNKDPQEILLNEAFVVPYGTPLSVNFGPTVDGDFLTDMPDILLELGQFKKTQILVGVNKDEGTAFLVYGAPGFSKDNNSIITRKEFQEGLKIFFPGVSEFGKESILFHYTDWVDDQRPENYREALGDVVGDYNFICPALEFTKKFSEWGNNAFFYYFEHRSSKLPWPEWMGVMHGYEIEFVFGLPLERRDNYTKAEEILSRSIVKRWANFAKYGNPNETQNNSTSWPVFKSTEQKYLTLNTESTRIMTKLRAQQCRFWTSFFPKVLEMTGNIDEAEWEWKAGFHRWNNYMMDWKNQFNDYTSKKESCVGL
Histone deacetylase 3 (Homo sapiens), sequence (O15379 whole entry, looked up): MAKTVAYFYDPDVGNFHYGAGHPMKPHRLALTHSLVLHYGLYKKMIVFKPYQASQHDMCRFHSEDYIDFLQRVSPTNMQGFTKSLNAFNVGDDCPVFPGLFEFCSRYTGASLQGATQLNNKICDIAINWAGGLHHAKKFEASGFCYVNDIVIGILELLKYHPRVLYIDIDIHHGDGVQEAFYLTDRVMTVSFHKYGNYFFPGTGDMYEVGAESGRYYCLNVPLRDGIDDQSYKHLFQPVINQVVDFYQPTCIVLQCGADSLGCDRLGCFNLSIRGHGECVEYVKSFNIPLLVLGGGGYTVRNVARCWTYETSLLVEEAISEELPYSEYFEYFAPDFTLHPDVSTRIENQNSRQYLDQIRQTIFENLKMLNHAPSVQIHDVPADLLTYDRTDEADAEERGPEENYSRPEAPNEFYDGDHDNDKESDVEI
human Dual Specificity Protein Phosphatase 3 (DUSP3), DUSP3 (gene 1845), sequence (P51452 whole entry, looked up): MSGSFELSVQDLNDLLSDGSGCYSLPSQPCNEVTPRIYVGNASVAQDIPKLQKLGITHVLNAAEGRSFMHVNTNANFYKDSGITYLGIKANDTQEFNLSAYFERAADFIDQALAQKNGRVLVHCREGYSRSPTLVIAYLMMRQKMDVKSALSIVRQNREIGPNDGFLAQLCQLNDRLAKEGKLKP
human Fibroblast Growth Factor Receptor 1 (FGFR1), FGFR1 (gene 2260), sequence (P11362 whole entry, looked up): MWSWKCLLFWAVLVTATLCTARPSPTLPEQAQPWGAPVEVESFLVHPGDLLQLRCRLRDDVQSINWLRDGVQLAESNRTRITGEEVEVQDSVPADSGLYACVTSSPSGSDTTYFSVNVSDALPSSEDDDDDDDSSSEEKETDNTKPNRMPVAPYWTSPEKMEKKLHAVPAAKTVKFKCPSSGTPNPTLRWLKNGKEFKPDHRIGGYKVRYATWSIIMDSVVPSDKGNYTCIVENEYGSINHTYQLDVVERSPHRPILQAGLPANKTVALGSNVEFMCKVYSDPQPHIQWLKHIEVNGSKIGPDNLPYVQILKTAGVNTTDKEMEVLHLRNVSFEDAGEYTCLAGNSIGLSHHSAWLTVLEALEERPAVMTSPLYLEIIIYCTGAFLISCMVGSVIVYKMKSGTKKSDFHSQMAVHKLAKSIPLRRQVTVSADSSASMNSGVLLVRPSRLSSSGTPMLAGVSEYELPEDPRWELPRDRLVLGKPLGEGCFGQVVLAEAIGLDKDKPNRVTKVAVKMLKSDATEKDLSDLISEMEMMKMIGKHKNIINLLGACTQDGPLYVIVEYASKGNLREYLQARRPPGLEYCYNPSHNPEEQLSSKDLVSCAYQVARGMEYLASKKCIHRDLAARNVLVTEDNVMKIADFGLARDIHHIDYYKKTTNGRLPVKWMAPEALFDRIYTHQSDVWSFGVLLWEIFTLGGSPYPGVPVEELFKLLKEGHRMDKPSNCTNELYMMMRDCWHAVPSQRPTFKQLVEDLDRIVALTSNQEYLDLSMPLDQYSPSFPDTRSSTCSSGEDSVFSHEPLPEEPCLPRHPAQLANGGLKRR
human Elastase, ELANE (gene 1991), sequence (P08246 whole entry, looked up): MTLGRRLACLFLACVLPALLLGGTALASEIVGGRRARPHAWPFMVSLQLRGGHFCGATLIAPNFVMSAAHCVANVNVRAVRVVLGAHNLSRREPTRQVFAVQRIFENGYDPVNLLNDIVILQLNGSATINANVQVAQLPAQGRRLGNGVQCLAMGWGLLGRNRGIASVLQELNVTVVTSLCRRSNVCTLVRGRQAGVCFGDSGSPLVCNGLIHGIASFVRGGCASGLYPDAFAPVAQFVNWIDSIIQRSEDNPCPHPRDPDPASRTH
human Ephrin type-B Receptor 1 (EphB1), EPHB1 (gene 2047), sequence (P54762 whole entry, looked up): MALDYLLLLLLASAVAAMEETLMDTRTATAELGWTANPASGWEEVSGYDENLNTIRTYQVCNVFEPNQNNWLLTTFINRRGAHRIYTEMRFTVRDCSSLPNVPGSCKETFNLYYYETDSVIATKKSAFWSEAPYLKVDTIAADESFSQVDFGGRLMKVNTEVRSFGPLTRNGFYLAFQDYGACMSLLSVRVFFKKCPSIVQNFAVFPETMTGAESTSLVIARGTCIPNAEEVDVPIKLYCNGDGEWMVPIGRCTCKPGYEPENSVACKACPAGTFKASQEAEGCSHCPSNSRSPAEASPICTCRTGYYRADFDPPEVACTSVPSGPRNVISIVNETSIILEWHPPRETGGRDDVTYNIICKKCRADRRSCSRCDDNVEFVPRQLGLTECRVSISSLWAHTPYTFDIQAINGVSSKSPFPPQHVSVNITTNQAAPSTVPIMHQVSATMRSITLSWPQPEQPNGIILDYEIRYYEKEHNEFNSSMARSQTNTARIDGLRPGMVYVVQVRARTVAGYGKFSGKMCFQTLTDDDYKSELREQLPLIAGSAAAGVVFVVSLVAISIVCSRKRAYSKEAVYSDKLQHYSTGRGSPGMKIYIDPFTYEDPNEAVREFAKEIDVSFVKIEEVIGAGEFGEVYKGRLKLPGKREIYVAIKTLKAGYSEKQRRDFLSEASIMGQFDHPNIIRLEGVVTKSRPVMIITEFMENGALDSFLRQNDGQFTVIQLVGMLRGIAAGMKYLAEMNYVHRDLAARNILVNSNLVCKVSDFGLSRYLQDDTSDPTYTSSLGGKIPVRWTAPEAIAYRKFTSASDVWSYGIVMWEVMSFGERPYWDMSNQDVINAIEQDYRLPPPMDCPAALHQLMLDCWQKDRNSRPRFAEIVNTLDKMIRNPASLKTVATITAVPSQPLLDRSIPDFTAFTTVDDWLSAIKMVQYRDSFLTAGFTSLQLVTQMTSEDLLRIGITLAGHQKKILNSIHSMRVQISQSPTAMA

`CN(C)c1nc(=O)n(C2CCCCC2)c(=O)n1C` was tested, and the outcome [1] was “inactive”.

In the case of `O=C(O)C(F)(F)C(F)(F)C(F)(F)C(F)(F)C(F)(F)C(F)(F)C(F)(F)C(F)(F)C(F)(F)F`, the AC50 [2] is reported as 13 µM (active).

In the case of `Cc1cccc([N+](=O)[O-])c1`, the outcome [3] is reported as “inactive” and the outcome [4] is reported as “inactive”.

In the case of `c1cc2ccc3cccc4ccc(c1)c2c34`, the outcome [4] is reported as “inactive” and the outcome [5] is reported as “inactive”.

With `CCCCCCCCOC(=O)c1ccccc1C(=O)OCCCCCCCC` the outcome [2] was “inactive”.

In the case of `CC1=C2C[C@H]3[C@@H](CC=C4C[C@@H](O)CC[C@@]43C)[C@@H]2CC[C@]12O[C@@H]1C[C@H](C)CN[C@H]1[C@H]2C`, the AC50 [6] is reported as 12.5 µM (active), the outcome [3] is reported as “inactive” and the AC50 [4] is reported as 21.1 µM (active). The outcome [7] was “inactive” and the outcome [5] was “inactive”.

For `Nn1cnnc1`, the outcome [5] was “inactive”.

With `CCCN(CCC)N=O` the outcome [6] was “inactive”.

In the case of `CCCCCCCCCC[N+](C)(C)CCCCCCCCCC`, the AC50 [2] is reported as 26.3 µM (active), the AC50 [6] is reported as 25 µM (active) and the AC50 [3] is reported as 19.7 µM (active).

For `Cc1ccccc1CO[C@@H]1C[C@@]2(C(C)C)CC[C@]1(C)O2`, the outcome [1] was “inactive”, the AC50 [6] was 9.07 µM (active) and the outcome [4] was “inactive”.

`CCC(C)c1cc([N+](=O)[O-])cc([N+](=O)[O-])c1O` (stereo not given) was tested, and the outcome [4] was “inactive”.

With `C=CC(=O)NCNC(=O)C=C` the outcome [4] was “inactive”.

In the case of `Clc1ccc(C(c2ccccc2Cl)C(Cl)(Cl)Cl)cc1` (stereo not given), the outcome [4] is reported as “inactive”.

For `O=S(=O)(O)C(F)(F)C(F)(F)C(F)(F)C(F)(F)F`, the outcome [4] was “inactive”.

For `O=S(=O)(O)C(F)(F)C(F)(F)C(F)(F)C(F)(F)C(F)(F)C(F)(F)F`, the outcome [4] was “inactive”.

With `ClC1=C(Cl)[C@]2(Cl)[C@@H]3[C@@H]4C[C@@H]([C@H]5O[C@@H]45)[C@@H]3[C@@]1(Cl)C2(Cl)Cl` the AC50 [2] was 46.6 µM (active) and the AC50 [8] was 37.5 µM (active).

With `O=C(O)C(F)(F)C(F)(F)C(F)(F)C(F)(F)C(F)(F)C(F)(F)C(F)(F)C(F)(F)F` the outcome [3] was “inactive”, the outcome [4] was “inactive” and the outcome [7] was “inactive”.

With `O=C(N[C@H]1CN2CCC1CC2)c1cc2ccoc2cn1` the outcome [6] was “inactive” and the outcome [4] was “inactive”.

In the case of `CCCCCCCCCc1ccc(O)cc1`, the AC50 [2] is reported as 13.2 µM (active) and the outcome [3] is reported as “inactive”.

In the case of `CC(c1ccc(O)cc1)(c1ccc(O)cc1)c1ccc(O)cc1`, the AC50 [4] is reported as 25 µM (active).

For `CCOP(=S)(OCC)SCSC(C)(C)C`, the outcome [5] was “inactive”.

For `Cc1cc2c3c(c1)C(c1ccccc1)=N[C@@H](NC(=O)c1ccncc1)C(=O)N3CC2`, the outcome [4] was “inactive”.

With `NS(=O)(=O)C(F)(F)C(F)(F)C(F)(F)C(F)(F)C(F)(F)C(F)(F)C(F)(F)C(F)(F)F` the outcome [8] was “inactive”.

`Oc1ccc(C(c2ccc(O)cc2)(C(F)(F)F)C(F)(F)F)cc1` was tested, and the outcome [9] was “inactive” and the outcome [7] was “inactive”.

`ClC(Cl)=C(c1ccc(Cl)cc1)c1ccc(Cl)cc1` was tested, and the outcome [4] was “inactive”.

In the case of `O=C(O)C(F)(F)C(F)(F)C(F)(F)C(F)(F)C(F)(F)F`, the outcome [5] is reported as “inactive”.

For `O=C(NC(=O)c1c(F)cccc1F)Nc1cc(Cl)c(OC(F)(F)C(F)F)c(Cl)c1`, the outcome [10] was “inactive” and the outcome [3] was “inactive”.

With `CCCCCCOC(=O)c1ccccc1C(=O)OCCCCCC` the outcome [4] was “inactive”.
